Shown is part of a subset that was picked to be rich in hits.
Pf Dd2 inh: Plasmodium falciparum Dd2 growth inhibition. P. falciparum Dd2 growth, SYBR Green, 72 h. Potency, µM (titrated, usually from 28.9 µM), most hits filed as inhibitors. hit rate 4.3% among 120,000; active means well fitted inhibition curve with a large enough effect; further: nearly all actives have a fitted effect of over 65% in size
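Infected erythrocytes (Dd2, 0.3% parasitemia, 2.5% hematocrit final) are added to compound in RPMI-1640/Albumax II medium, grown 72 h at 37C in low oxygen, then lysed with saponin/Triton-X containing SYBR Green and read by fluorescence.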
Of the large screens only hits and unclear results are named; the others gave an inactive call; ! = a repeat was not active.

Cc1cc(=O)cc(C(=O)N2CCC3(CCCN(C(C)C)C3=O)C2)o1 (stereo not drawn)	none
CC(C)CNC(=O)C1Cn2cccc2C(=O)N1Cc1cccnc1 (stereo not drawn)	Pf Dd2 inh 7.9µM
O=C(NCCCc1nc2ccccc2n1Cc1ccccc1)C1CCCCC1	none
COC(=O)[C@@H]1Cc2c([nH]c3ccccc23)[C@H]2C[C@@H](NCCNC(C)=O)C[C@@H](c3ccc(C(C)C)cc3)N21	none
CCCCOC(=O)c1ccc(NC(=O)c2sc3nc(C)cc(C)c3c2N)cc1	none
CC(C)C[C@@H]1N[C@H](C(=O)N2CCN(C)CC2)Cc2cn(Cc3cccnc3)c3cccc1c23	none
Clc1ccc(CN2CCc3nc(N4CCN(c5ccccn5)CC4)ncc3C2)cc1	none
COc1cccc(Nc2ncc3c(n2)C(C)(C(=O)NCCN2CCOCC2)CC3)c1 (stereo not drawn)	none
Cn1nnnc1SCCCNCc1cccc(OCc2ccccc2Cl)c1	Pf Dd2 inh 10µM
O=C(NCc1ccc(F)cc1)N1CCC(c2noc(-c3cnccn3)n2)C1 (stereo not drawn)	none
Cc1ccc(CN2C(=O)c3ccccc3Sc3ccc(C(=O)OCc4ccco4)cc32)cc1	none
COCC(=O)N[C@H]1C[C@@H](Cc2cc(CN(C)Cc3ccccc3)on2)C1(C)C	Pf Dd2 inh 8.9µM
CCOC(=O)c1c(NC(=O)COc2cccc(C)c2C)sc2c1CCCCC2	none
CCOC(=O)CCNC(=O)N1CCC(OC2CCN(S(C)(=O)=O)CC2)CC1	none
CC1(C)[C@H](Cc2cc(COc3ccccc3)on2)C[C@@H]1NC1CCC1	Pf Dd2 inh 11.2µM
O=c1[nH]c(N2CCOCC2)nc2c1CCN(Cc1ccccc1Br)CC2	Pf Dd2 inh 1.3µM
Cc1ccc(CN2CCC(Cc3nc(-c4cccnc4)n[nH]3)C2)cc1C (stereo not drawn)	none
CN(C)C[C@@H]1CN(c2ncccn2)C[C@H]1NC(=O)Cc1cccc(F)c1	none
CNC(=O)CC1COCCN1C(=O)CCCc1nc(-c2cccc(C)c2)no1 (stereo not drawn)	none
OC(c1cccc(C(F)(F)F)c1)c1nc(Nc2ccc(N3CCOCC3)cc2)n[nH]1 (stereo not drawn)	none
CCCCc1nn(CC(=O)N2CCCC(O)C2)c(=O)n1CCc1ccccc1 (stereo not drawn)	none
Cc1ccc(CCC(=O)N2C[C@@H](C)[C@@](C)(O)C2)cc1C	none
COc1ccc(-c2c3c(nc4sc(C(=O)Nc5ccc(F)cc5)c(N)c24)CC(C)(C)CC3=O)cc1	Pf Dd2 inh 0.562µM
COc1ccc(-c2noc(CN3CCCCC3c3cccc(F)c3)n2)c(OC)c1OC (stereo not drawn)	none
CN1Cc2nc(NCc3ccccc3)ccc2OCC1=O	none
COc1ccccc1C(=O)N1CCC(N2CCNC2=O)CC1	none
Cc1ccc(C)c(CNC(=O)Nc2nc(C)ns2)c1	none
CCOC(=O)c1ccc(N2C(=O)c3[nH]nc(-c4ccc(C)cc4)c3C2c2ccc(O)c(OCC)c2)cc1 (stereo not drawn)	Pf Dd2 inh 7.1µM
CS(=O)(=O)N1CCc2ccc(C(=O)NCCN3CCc4ccccc4C3)cc21	none
COc1ccc(-c2cc(N3CCN(C(=O)Cc4ccccc4)CC3)n[nH]2)cc1	none
O=C(NC1CC1)[C@@H]1C[C@H](Oc2cccnc2)CN1C(=O)c1ccc2ccccc2n1	none
C[C@@H](NC(=O)c1cnccn1)c1onc(-c2ccccc2)c1C(=O)O	none
CCC(=O)N1CCc2cc(Br)cc(S(=O)(=O)N3CCCC(C(=O)N(C)c4ccc(Br)cc4)C3)c21 (stereo not drawn)	Pf Dd2 inh 8.9µM
O=C1OCCN1C1CCN(S(=O)(=O)c2cccs2)CC1	none
Cc1cc(C(=O)N2CCC(c3noc(C4CC4)n3)C2)nn1C (stereo not drawn)	none
COc1ccc(NC(=O)c2sc3nc4c(cc3c2N)CCCCCC4)c(OC)c1	none
Cn1ccnc1CN1C(=O)CO[C@H](c2ccc(NC(=O)COc3ccccc3)cc2)[C@H]1CO	none
CCOc1ccccc1CN1CCN(c2ccnc(N)n2)CC1CCO (stereo not drawn)	none
COc1ccccc1CN1CCc2nc(C(=O)N3CCOCC3)oc2CC1	none
CCC(NC(=O)c1coc(COc2ccc(F)cc2)n1)c1ccncc1 (stereo not drawn)	none
COCC(=O)NC1CCC12CCN(C(=O)c1cccc(C#N)c1)CC2 (stereo not drawn)	none
COc1cc(CN2CCC3(CCCO3)CCC2=O)cc(OC)c1 (stereo not drawn)	none
COc1ccc(NC(=O)N[C@@H]2C=C[C@@H](c3c(C)nn(-c4ccc(C(C)C)cc4)c3C)C2)cc1	Pf Dd2 inh 11µM
COc1ccc(Cn2ccn(Cc3cccc(C)c3)c(=O)c2=O)cc1	none
CCn1ccc2cc(S(=O)(=O)N3CCC(C(=O)NCCc4ccc(SC)cc4)CC3)ccc21	Pf Dd2 inh 8.9µM
Cc1nn(-c2ccc(C(C)C)cc2)c(C)c1[C@@H]1C=C[C@@H](NCc2ccc(F)cc2)C1	Pf Dd2 inh 3.98µM
Cn1nccc1C(=O)N1CCCCCCNC(=O)[C@@H]2C[C@@H](c3nc(Cc4ccccc4)no3)C[C@@H]21	none
COC1CCC12CCN(C(=O)NC1CCCCC1)CC2 (stereo not drawn)	none
Cc1ncoc1C(=O)N1CCC(N2CC(OCC3CC3)C23CCOCC3)CC1 (stereo not drawn)	none
CC(=O)N1CCN(C[C@@H]2C=C(C)[C@H](Cc3nnc(-c4cccnc4)o3)C[C@H]2C(C)C)CC1	Pf Dd2 inh 7.9µM
COc1ccc(-c2cnc([C@@H]3COCCN3Cc3ccc(NC(C)=O)cc3)[nH]2)cc1	none
Cc1cccc(CNC(=O)c2oc3c(c2C)-c2nn(Cc4ccccc4Cl)cc2CC3)c1	none
CCOc1ccc(Nc2oc(/C=C/c3ccc(OC)c(OC)c3)nc2C#N)cc1	none
CCc1ccc(OCC(=O)NCC(c2ccc(OC)cc2)N2CCOCC2)cc1 (stereo not drawn)	Pf Dd2 inh 3.2µM
CN(CC1CCOCC1)S(=O)(=O)c1ccccc1Cl	none
CC1=C(C(N)=O)C(c2ccc(C(C)C)cc2)n2nc(SCc3ccccc3F)nc2N1 (stereo not drawn)	none
O[C@@H]1C[C@@H](c2nc(Cc3ccc(F)cc3Cl)no2)N(Cc2ccc(OC(F)(F)F)cc2)C1	Pf Dd2 inh 7.9µM
CCOC(=O)c1c(C)oc2ncnc(Nc3cccc(C(F)(F)F)c3)c12	none
CCc1csc(CNC2CCC3(CCNCC3)CC2)n1	none
CC(C)NC(=O)N1CCC(N2CC(OCC3CC3)C23CCCCC3)CC1 (stereo not drawn)	none
CCOc1ccccc1CN1CC(CO)C2(CCNCC2)C1 (stereo not drawn)	none
CN(C)[C@@H]1CO[C@H](CNC(=O)Nc2ccccc2)[C@H]1O	none
Cn1nc(C2CCNCC2)n(Cc2ccccc2)c1=O	none
COCCCNC(=O)N1CCCCCCN(C)C(=O)CC1	none
COc1ccc(C(=O)N2CCC(n3cc(-c4nc(C(C)C)no4)nn3)CC2)cc1OC	none
Fc1ccc(-c2cnc([C@@H]3COCCN3Cc3ncc[nH]3)[nH]2)cc1	none
NC(=O)C1CCN(CC[C@H]2CN(C(=O)Nc3ccc(C(F)(F)F)cc3)CC[C@H]2CC(=O)O)CC1	none
Cc1noc(C)c1S(=O)(=O)N1C[C@@H]2CCN(C)C[C@]2(C(=O)O)C1	none
CCn1cc(CN2CCCC(c3nc4c(C)cccc4[nH]3)C2)cc1C#N (stereo not drawn)	Pf Dd2 inh 12.6µM
Cc1oc(C(O)c2ccccc2)nc1C(=O)Nc1ccccc1 (stereo not drawn)	none
Cn1cccc(C(=O)N2C[C@@H](CN3CCOCC3)C[C@H](CO)C2)c1=O	none
CCC(=O)N1CCc2cc(Br)cc(S(=O)(=O)N3CCCC(C(=O)Nc4cccc(C)c4C)C3)c21 (stereo not drawn)	Pf Dd2 inh 5µM
CCn1ncc(C(=O)N[C@@H]2CN(c3ncccn3)C[C@H]2CN(C)C)c1C	none
